The values below come from PubChem BioAssay (NCATS).

Unmarked numbers belong to inactive results. Inconclusive results are not listed. Activity calls are given as the source filed them. Unless noted, the call rests on the fitted dose curve; in most records, active means well fitted curve in either direction with a large enough effect (not every such curve was filed as active); inconclusive means small, poorly fitted or top-dose-only effect, or another doubt; inactive means flat fitted curve, though single readings scatter.

Experiment [1] concerns the target Lysosomal acid glucosylceramidase (Homo sapiens) (UniProt P04062). In words: Glucocerebrosidase-p2 (AID 348; in the data active means potency below about 10 µM; further: potency means the concentration at half of the fitted maximal effect). Particulars: purified GBA, blue fluorogenic substrate, 40 min. The method in brief:
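Normal human glucocerebrosidase (0.2 nM) with blue fluorogenic substrate (80 uM final) in citrate/phosphate pH 5.9 with 10mM sodium taurocholate, 0.01% tween-20; 40 min RT, NaOH/glycine stop; fluorescence Ex 365/Em 440; AC50 from a titration from 0.6 nM upwards.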

Experiment [2] in a line: AP1 Signaling Pathway (AID 357).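 Further: ME-180 reporter cells stimulated with EGF at its EC50 level; on the % scale 0 is the no-effect control and ±100 the full control effect.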 The note with it: ME-180 AP-1-bla reporter, EGF-induced, beta-lactamase ratio, 5 h; at 7.69 µM (top of the series) unless noted. The method in brief:
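AP-1-bla ME-180 cells, Opti-MEM + 0.5% dialyzed FBS, plated overnight 37 °C. Cpd titration + EC50 EGF, 5 h 37 °C. CCF4 2.5 h RT; ex 405, em 460/530 ratio → %activity, AC50.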

Experiment [3] deals with Cytochrome P450 1A2 (Homo sapiens) (UniProt P05177). Description: p450-cyp1a2 (AID 410; calls by dose curve; further: potency means the concentration at half of the fitted maximal effect). The note with it: recombinant CYP1A2, luciferin-ME demethylation, luminescence; series mostly up to 11.4 µM. The method in brief:
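O-Demethylation of luciferin 6' methyl ether by human CYP1A2 is monitored as luciferase luminescence. Substrate sits at Km (100uM); enzyme is 20nM. Values are scaled to 57 uM furafylline as maximal inhibition.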

Experiment [4] in a line: NFAT Signaling Pathway (AID 444).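 Further: carbachol stimulus at about its EC50 of 1 µM final; on the % scale 0 is the no-effect control and ±100 the full control effect.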 The note with it: Jurkat NFAT-bla M1, carbachol, beta-lactamase ratio, 5 h; at 7.69 µM (top of the series) unless noted. The method in brief: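 Jurkat cells with NFAT-driven β-lactamase reporter and co-expressed M1 receptor, stimulated with carbachol (final 1 uM, ~EC50), compound titration, 5 h at 37 °C. CCF4 loaded 1 h at RT; 460/530 nm ratio gave %activity and AC50.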

Experiment [5] in a line: Stat Signaling Pathway (AID 446).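 Further: ME-180 cervical cancer cells given 40 pM IL-6 alongside compound; SIE-controlled beta-lactamase reporter measured as 460/530 nm FRET emission ratio; on the % scale 0 is the no-effect control and ±100 the full control effect.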 Particulars: ME-180 SIE beta-lactamase reporter, IL-6 stimulated, 5 h; at 7.69 µM (top of the series) unless noted. The method in brief:
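Normalization used AC90 stimulation (300 pM IL-6) and AC90 inhibition (125 nM pan-JAK inhibitor at 40 pM IL-6). The underlying signal is SIE-driven beta-lactamase in ME-180 cells after 5 h IL-6 exposure with compound.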

Experiment [6] deals with Glucocorticoid receptor (Homo sapiens) (UniProt P04150). In words: GR-GFP Redistribution (AID 450;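 active means compounds whose dose series gives a full or clear partial fitted curve of increased nuclear translocation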; further: potency means the concentration at half of the fitted maximal effect). The note with it: U2OS GR-GFP nuclear translocation, laser cytometry, 2 h.
Glucocorticoid receptor (Homo sapiens), sequence (P04150 whole entry, looked up): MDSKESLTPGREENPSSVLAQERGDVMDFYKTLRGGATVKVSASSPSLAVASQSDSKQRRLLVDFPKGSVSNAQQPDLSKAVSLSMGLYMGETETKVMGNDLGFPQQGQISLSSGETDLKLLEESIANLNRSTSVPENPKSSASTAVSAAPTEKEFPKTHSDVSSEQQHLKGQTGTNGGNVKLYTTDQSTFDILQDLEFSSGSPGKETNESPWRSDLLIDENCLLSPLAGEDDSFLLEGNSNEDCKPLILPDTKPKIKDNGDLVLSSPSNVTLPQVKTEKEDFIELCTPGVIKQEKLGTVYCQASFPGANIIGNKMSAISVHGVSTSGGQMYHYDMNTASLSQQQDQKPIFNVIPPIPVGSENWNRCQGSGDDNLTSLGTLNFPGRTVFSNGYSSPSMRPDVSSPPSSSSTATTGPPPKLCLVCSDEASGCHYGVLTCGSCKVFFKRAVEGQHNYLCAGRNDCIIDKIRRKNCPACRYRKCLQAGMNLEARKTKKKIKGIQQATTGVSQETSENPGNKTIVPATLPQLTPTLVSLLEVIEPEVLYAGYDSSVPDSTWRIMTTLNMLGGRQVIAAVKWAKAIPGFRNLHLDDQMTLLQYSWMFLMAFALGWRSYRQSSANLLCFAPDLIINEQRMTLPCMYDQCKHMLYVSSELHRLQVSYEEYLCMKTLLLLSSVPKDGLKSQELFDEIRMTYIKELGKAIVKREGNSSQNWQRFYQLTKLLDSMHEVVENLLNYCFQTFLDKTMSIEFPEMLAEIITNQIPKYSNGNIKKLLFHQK
Experiment [7] has the same target. In words: GR-EFC Redistribution (AID 451; calls by dose curve; further: potency means the concentration at half of the fitted maximal effect). Particulars: CHO-K1 GR-EFC translocation, beta-gal luminescence, 2 h. The method in brief:
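CHO-K1 cells expressing nuclear EA and GR-ED fragments of b-gal; compounds titrated up to 46 uM final, 2 h at 37 C. GR nuclear translocation read as complemented b-gal luminescence after 1 h RT detection.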

Experiment [8] has as its target Mitogen-activated protein kinase 10 (Mus musculus) (UniProt Q61831). Description: JNK3 AlphaScreen Assay (AID 530).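 Further: kinase came from lysate of stimulated human HepG2 cells; signal reports phosphorylation of biotinylated GST-cJun 1-79 at Ser73 with 10 µM ATP; on the % scale 0 is the no-effect control and ±100 the full control effect.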 The note with it: JNK3 lysate, c-Jun phosphorylation; series mostly up to 57.1 µM. The method in brief: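 Activity was read by AlphaScreen after JNK3-containing HepG2 lysate (cytokine pre-activated) phosphorylated biotinylated GST-cJun with 10 uM ATP at room temperature. Phospho-Ser73 cJun antibody with Protein-A acceptor beads provided detection.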

Experiment [9] addresses Cytochrome P450 3A4 (Homo sapiens) (UniProt P08684). Description: qHTS Assay for Activators of Cytochrome P450 3A4 (AID 885; active means well fitted curve in the direction sought with a large enough effect; an effect the other way counts as inactive or inconclusive; further: nearly all actives have a fitted effect of over 65% in size; further: potency means the concentration at half of the fitted maximal effect). Particulars: recombinant CYP3A4, Luciferin-PPXE luminescence, 60 min; series mostly up to 57.1 µM. The method in brief:
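Human CYP3A4 dealkylates Luciferin-PPXE to luciferin, which luciferase detection converts to light. Substrate was at its KM (25uM), buffer 200mM KPO4, reaction 60 min at RT.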

The target of experiment [10] is Cytochrome P450 2D6 (Homo sapiens) (UniProt P10635). In words: qHTS Assay for Inhibitors and Substrates of Cytochrome P450 2D6 (AID 891; active means well fitted curve in the direction sought with a large enough effect; an effect the other way counts as inactive or inconclusive; further: potency means the concentration at half of the fitted maximal effect; nearly all actives have a fitted effect of over 60% in size). Particulars: recombinant CYP2D6, luciferin-ME EGE luminescence; series mostly up to 11.4 µM. The method in brief: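 Luminescent read-out of luciferin formed by 5 nM human CYP2D6 demethylating 30 uM Luciferin-ME EGE (Km level) over 60 min at room temperature after NADPH regeneration addition. Data normalized to full inhibition by 1.43 uM quinidine.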
Cytochrome P450 2D6 (Homo sapiens), sequence (P10635 whole entry, looked up): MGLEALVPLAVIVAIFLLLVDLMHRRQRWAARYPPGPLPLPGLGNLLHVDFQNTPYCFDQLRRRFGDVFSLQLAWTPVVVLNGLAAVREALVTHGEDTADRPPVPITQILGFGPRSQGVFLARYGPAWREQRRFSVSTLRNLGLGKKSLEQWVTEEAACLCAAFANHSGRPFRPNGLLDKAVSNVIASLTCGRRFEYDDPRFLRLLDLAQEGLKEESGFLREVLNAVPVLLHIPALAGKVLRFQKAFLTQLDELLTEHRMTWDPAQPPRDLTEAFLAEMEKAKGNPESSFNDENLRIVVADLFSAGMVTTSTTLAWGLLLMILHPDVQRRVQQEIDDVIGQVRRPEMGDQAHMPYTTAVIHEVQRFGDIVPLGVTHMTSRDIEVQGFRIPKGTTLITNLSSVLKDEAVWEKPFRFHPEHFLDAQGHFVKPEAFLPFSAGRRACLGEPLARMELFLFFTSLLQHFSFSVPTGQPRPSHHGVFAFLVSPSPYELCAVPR

In experiment [11] the target is 3',5'-cyclic-AMP phosphodiesterase 4B (Homo sapiens) (UniProt Q07343). In words: qHTS Assay for Inhibitors of PDE-IV (AID 607; active means well fitted activation curve with a large enough effect in the main read-out, with a control signal flat, not every such curve was filed as active; further: % of control where 0% means no effect). Particulars: HEK293 ACTOne CNG channel cells, membrane potential fluorescence; series mostly up to 22.9 µM. The method in brief: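 HEK293 ACTOne cells with CNG channel (1000/well), endogenous PDE4; membrane potential dye, compounds up to 22.9 uM final. Fluorescence Ex 535/Em 590; RO 20-1724 (100 uM final) as reference.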
3',5'-cyclic-AMP phosphodiesterase 4B (Homo sapiens), sequence (Q07343 whole entry, looked up): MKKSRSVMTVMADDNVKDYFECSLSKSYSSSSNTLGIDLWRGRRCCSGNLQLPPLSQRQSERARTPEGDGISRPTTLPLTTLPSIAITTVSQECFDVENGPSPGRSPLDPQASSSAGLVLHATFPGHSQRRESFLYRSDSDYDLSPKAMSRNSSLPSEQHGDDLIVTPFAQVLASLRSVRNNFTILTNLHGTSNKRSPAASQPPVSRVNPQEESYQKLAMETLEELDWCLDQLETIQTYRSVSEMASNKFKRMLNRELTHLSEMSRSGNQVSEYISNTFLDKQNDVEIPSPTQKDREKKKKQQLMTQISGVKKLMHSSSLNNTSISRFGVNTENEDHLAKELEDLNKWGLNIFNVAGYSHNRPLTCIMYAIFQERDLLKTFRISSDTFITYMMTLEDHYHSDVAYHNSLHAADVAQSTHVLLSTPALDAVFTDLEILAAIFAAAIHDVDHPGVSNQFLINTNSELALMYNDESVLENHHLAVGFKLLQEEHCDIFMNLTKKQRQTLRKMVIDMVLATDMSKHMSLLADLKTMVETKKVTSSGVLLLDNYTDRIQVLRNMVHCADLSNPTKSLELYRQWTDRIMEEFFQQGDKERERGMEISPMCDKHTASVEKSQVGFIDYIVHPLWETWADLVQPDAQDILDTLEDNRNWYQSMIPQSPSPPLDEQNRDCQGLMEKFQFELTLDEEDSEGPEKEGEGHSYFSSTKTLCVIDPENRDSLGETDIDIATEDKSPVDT

Experiment [12] deals with Cytochrome P450 2C9 (Homo sapiens) (UniProt P11712). Description: qHTS Assay for Inhibitors and Substrates of Cytochrome P450 2C9 (AID 883; active means well fitted curve in the direction sought with a large enough effect; an effect the other way counts as inactive or inconclusive; further: potency means the concentration at half of the fitted maximal effect; nearly all actives have a fitted effect of over 60% in size). The note with it: recombinant CYP2C9, luciferin-H luminescence, 60 min; series mostly up to 57.1 µM. The method in brief: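 Signal: luciferase luminescence reporting luciferin produced by CYP2C9. Conditions: 10nM enzyme, Luciferin-H 100uM at KM, 25mM KPO4, 37C, 60 min NADPH-driven reaction. Reference: 57uM sulphaphenazole as 100% inhibition.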
Cytochrome P450 2C9 (Homo sapiens), sequence (P11712 whole entry, looked up): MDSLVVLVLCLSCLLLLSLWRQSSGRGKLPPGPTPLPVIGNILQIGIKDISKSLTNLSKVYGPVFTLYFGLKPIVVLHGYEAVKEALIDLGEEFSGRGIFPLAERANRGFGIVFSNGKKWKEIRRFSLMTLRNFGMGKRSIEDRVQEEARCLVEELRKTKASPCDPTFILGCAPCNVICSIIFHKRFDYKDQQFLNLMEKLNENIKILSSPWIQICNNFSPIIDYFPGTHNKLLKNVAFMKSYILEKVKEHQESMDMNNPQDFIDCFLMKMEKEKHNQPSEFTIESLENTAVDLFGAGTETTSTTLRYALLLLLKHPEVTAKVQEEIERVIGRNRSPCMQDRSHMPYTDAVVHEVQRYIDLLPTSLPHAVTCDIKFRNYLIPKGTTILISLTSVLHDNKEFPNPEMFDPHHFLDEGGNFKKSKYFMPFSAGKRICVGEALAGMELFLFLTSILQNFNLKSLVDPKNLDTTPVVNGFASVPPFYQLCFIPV

Experiment [13] addresses Cytochrome P450 2C19 (Homo sapiens) (UniProt P33261). In words: qHTS Assay for Inhibitors and Substrates of Cytochrome P450 2C19 (AID 899; active means well fitted curve in the direction sought with a large enough effect; an effect the other way counts as inactive or inconclusive; further: nearly all actives have a fitted effect of over 60% in size; further: potency means the concentration at half of the fitted maximal effect). Particulars: recombinant CYP2C19, luciferin-H EGE luminescence; series mostly up to 11.4 µM. The method in brief: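 Signal comes from luciferase acting on luciferin released by CYP2C19-mediated hydroxylation of Luciferin-H EGE, 10uM (KM). Assay mix: 5nM enzyme, 50mM KPO4; 60 min at 37C with NADPH regeneration. Data normalized against 57uM ketoconazole.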

Experiment [14] addresses Cytochrome P450 3A4 (Homo sapiens) (UniProt P08684). In words: qHTS Assay for Inhibitors and Substrates of Cytochrome P450 3A4 (AID 884; active means well fitted curve in the direction sought with a large enough effect; an effect the other way counts as inactive or inconclusive; further: on the % scale 0 is the no-effect control and ±100 the full control effect; nearly all actives have a fitted effect of over 50% in size). Particulars: recombinant CYP3A4, Luciferin-PPXE luminescence; series mostly up to 57.1 µM. The method in brief: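 Luminescent readout of luciferin produced by CYP3A4 (20 nM) dealkylation of Luciferin-PPXE, 25 uM (its KM). NADPH-driven reaction ran 60 min at RT after 10 min compound preincubation; data scaled to 57 uM ketoconazole as 100% inhibition.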

Experiment [15] can be described thus: qHTS Assay for Identification of Small Molecule Agonists for Hypoxia Response Element Signaling Pathway (AID 914; active means well fitted activation curve with a large enough effect in the signal ratio, with a control signal flat, not every such curve was filed as active; the % refers to the signal ratio; further: % of control where 0% means no effect). Particulars: ME-180 (cervical carcinoma) HRE-bla reporter, beta-lactamase ratio, CoCl2, 17 h; hits give high values. The method in brief: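 Read-out: CCF4 FRET ratio of 460nm to 530nm emission (excitation 405nm) after 2.5 hours at room temperature, taken from HRE-bla ME-180 cells that had been exposed to compound and EC50 CoCl2 for 17 hours.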

Cytochrome P450 1A2 (Homo sapiens), sequence (P05177 whole entry, looked up): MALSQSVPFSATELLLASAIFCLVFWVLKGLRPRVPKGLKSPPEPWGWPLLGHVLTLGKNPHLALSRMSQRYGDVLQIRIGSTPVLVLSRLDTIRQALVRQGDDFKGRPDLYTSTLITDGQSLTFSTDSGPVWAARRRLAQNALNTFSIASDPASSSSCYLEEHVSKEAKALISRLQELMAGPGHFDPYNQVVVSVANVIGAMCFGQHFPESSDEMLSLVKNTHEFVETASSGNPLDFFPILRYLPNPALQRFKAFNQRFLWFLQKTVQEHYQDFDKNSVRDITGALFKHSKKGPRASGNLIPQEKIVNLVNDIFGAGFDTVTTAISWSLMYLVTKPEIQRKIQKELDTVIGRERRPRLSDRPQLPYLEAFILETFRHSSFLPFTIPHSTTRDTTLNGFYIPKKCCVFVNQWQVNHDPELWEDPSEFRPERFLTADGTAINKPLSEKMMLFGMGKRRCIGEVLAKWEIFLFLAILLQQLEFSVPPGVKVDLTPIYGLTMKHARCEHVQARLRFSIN
Lysosomal acid glucosylceramidase (Homo sapiens), sequence (P04062 whole entry, looked up): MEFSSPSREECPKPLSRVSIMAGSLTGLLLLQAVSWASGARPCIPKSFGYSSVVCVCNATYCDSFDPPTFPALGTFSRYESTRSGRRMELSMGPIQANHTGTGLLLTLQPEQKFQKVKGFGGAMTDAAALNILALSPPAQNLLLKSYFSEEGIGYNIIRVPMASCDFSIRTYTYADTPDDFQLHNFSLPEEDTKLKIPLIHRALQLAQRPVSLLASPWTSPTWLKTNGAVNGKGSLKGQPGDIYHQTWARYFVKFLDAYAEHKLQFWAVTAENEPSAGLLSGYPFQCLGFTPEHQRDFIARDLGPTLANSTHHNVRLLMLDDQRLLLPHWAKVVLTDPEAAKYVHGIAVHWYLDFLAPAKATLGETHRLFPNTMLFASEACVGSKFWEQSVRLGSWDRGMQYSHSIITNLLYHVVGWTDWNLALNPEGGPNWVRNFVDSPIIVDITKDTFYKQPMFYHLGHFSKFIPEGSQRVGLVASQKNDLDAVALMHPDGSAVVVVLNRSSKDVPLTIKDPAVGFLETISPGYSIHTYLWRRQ
Cytochrome P450 3A4 (Homo sapiens), sequence (P08684 whole entry, looked up): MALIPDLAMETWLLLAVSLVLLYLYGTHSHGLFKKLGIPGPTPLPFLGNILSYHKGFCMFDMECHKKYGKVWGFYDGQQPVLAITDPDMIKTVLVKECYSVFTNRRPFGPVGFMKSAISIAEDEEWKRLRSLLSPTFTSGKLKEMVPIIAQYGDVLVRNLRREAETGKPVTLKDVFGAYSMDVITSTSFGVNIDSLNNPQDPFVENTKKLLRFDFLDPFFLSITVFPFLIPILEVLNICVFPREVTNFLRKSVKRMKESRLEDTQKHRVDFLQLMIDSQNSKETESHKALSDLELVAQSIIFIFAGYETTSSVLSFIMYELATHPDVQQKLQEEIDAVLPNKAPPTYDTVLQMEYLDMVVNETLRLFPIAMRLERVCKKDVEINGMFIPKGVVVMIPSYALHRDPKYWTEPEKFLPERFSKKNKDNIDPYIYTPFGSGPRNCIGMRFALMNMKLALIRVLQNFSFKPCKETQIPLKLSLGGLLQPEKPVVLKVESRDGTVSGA
Cytochrome P450 2C19 (Homo sapiens), sequence (P33261 whole entry, looked up): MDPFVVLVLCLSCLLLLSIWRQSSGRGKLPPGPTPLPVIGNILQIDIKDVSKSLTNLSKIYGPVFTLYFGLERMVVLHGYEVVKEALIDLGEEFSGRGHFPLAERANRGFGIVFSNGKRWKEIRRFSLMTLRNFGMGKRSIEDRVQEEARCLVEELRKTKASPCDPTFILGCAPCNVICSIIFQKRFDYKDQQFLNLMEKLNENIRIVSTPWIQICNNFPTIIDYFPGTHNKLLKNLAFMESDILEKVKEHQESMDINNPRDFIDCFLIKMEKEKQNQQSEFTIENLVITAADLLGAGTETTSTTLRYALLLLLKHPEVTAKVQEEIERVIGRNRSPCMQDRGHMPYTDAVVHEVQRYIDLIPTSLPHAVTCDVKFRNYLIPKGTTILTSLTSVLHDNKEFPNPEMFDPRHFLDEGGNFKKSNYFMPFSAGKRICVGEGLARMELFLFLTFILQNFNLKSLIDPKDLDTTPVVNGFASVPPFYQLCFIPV

Take `CCC1=C(C[C@H]2NCCc3cc(OC)c(OC)cc32)C[C@H]2c3ccccc3CCN2C1`: the Potency in experiment [1] was > 11.4 µM; in [6], > 46 µM; in [7], > 9.22 µM; in experiment [10], 0.316 µM (active). Further, the activity change, negative = inhibition in experiment [2] is 9.05%; in experiment [4] it was -19.1%; in [8] it was 5.5% [at 11.4 µM]. Moreover, the Potency result in experiment [3] was “inactive”. In addition, the activity, negative = inhibition in [5] was 8.03%. The activity change, positive = activation in experiment [9] was -34.9% [at 11.4 µM].
With `O=C(C[C@H](c1ccccc1)c1c(O)c2ccccc2oc1=O)c1ccccc1`, the Potency in experiment [1] was > 11.4 µM; in experiment [6], > 46 µM; in experiment [7] it was > 9.22 µM; in [12], 0.631 µM (active). Also, the activity change, negative = inhibition in experiment [2] is 2.29%; in experiment [3], -12.6% [at 2.29 µM]; in [4], 11.4%; in experiment [8], -4.41% [at 11.4 µM]. In addition, the activity, negative = inhibition in [5] was -9.56%. In experiment [11], the call was inactive. In addition, the activity change, positive = activation in [9] is -30.1% [at 11.4 µM].
For the compound `CN[C@H](Cc1ccccc1)c1cccc(OC)c1O`, the Potency in experiment [1] was > 11.4 µM; in experiment [6] it was > 46 µM; in experiment [7], > 9.22 µM; in experiment [10] it was 0.0398 µM (active); in [13] it was 2 µM (active). The activity change, negative = inhibition was 4.57% in experiment [2], 10.1% in [4] and 1.41% [at 11.4 µM] in [8]. Further, the Potency entry in [3] is “inactive”. Further, the activity, negative = inhibition in experiment [5] is -6.4%. Also, the compound was classed as inactive in [11].
For the compound `C[n+]1c(/C=C\c2ccc(O)c3ncccc23)[se]c2ccccc21`, the figures for the Potency in [1], in experiment [6] and in [7] were > 11.4 µM, > 46 µM and > 9.22 µM, respectively. In addition, the activity change, negative = inhibition in experiment [2] is -7.45%; in experiment [3], -22.7% [at 2.29 µM]; in [4] it was -19%; in experiment [8], -13.6% [at 11.4 µM]. Besides, the activity, negative = inhibition in experiment [5] was 13%. Besides, the call in [11] was inactive. Also, in experiment [9], the activity change, positive = activation was -31.7% [at 11.4 µM].
As to `CC(=O)O[C@H]1CC[C@@]2(C)[C@@H](CC[C@H]3[C@H]2CC(=O)[C@]2(C)[C@@H]3C[C@@H](N3CC3)[C@H]2C(C)=O)C1`, the Potency in experiment [1] was > 11.4 µM; in experiment [3] it was 0.0398 µM (active); in [6], > 46 µM; in experiment [7], > 9.22 µM; in experiment [9], 3.98 µM (active). Moreover, the activity change, negative = inhibition in experiment [2] was 4.13%; in [4], 13.1%; in experiment [8], -0.773% [at 11.4 µM]; in [14], 71.6% [at 11.4 µM]. In addition, the activity, negative = inhibition in experiment [5] was 5.02%. The outcome in experiment [11] was inactive. The Potency result in [13] was “inactive”. Moreover, the activation in [15] was 5.69%.
Regarding `O=P(O)(O)CCP(=O)(O)O`, the Potency was > 11.4 µM in experiment [1], > 46 µM in [6] and > 9.22 µM in experiment [7]. Also, the activity change, negative = inhibition in experiment [2] was -10.9%; in experiment [4], 7.15%; in [8], -1.32% [at 11.4 µM]. The Potency result in experiment [3] is “inactive”. Also, the activity, negative = inhibition in [5] was 11.8%. Besides, the outcome in experiment [11] was inactive.
